Test results reported in publication PMC4336329 (PLoS ONE, 2015).
The campaign covered roughly 310,000 compounds. About 2,200 (0.71%) showed an effect of 50% or more. The effect is printed as a negative number. For the sample, strong results were picked, then their nearest neighbours and some compounds at random.

Each compound was assayed against human ether-à-go-go-related gene (hERG) potassium channel (human, UniProt Q12809) (assay: primary screen, population patch clamp on CHO cells stably expressing hERG; higher = less effect of the substance).
human ether-à-go-go-related gene (hERG) potassium channel, sequence (Q12809 whole entry, looked up): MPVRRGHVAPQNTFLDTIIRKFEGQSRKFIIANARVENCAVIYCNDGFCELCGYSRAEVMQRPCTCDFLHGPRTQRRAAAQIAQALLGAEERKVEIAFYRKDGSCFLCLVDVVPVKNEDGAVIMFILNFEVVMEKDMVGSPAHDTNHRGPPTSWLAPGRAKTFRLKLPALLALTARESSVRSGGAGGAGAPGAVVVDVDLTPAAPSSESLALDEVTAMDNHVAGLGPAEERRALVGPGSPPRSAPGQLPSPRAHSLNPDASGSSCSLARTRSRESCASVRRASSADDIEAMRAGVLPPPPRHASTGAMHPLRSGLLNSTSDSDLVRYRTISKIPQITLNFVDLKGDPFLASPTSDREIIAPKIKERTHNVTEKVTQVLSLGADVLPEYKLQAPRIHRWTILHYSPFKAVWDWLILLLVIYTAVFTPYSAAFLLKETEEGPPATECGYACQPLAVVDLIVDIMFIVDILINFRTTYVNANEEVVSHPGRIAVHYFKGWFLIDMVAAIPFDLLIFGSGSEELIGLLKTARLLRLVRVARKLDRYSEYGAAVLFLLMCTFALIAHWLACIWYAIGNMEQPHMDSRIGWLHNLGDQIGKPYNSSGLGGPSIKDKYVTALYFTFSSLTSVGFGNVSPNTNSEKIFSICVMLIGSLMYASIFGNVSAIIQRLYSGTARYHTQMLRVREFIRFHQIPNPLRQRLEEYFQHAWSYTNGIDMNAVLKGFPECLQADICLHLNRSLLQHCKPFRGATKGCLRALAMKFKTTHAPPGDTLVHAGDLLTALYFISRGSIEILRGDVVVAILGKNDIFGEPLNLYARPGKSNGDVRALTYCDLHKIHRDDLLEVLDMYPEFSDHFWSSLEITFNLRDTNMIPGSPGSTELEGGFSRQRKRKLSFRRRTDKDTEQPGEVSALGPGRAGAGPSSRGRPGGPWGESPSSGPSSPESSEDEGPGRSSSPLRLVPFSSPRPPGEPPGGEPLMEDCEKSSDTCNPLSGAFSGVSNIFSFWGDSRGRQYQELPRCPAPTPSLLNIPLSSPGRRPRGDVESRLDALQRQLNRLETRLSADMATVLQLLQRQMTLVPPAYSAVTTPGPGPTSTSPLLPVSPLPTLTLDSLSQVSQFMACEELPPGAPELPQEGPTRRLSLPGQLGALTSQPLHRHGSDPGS

SMILES | hERG current change (%, negative = inhibition) at 1uM [%]
Nc1c2c(nc3ccn(-c4ccccc4)c(=O)c13)CCCCC2 | -37.1
Cc1ccccc1Nc1nc(-c2sc(NC(=O)c3ccccc3)nc2C)cs1 | 7.9
COc1ccc(S(=O)(=O)NCC2CCCN(Cc3ccc(O)cc3)C2)cc1 (centres unmarked) | -12.2
Cl.N=c1n(CCN2CCCCC2)c2ccccc2n1CC(O)c1cccc(Br)c1 (centres unmarked) | -41.7
COc1ccc(C(=O)NCCc2cccc(Cl)c2)cc1OC1CCN(C(C)=O)CC1 | -6.31
NC(=O)CN1C(=O)NC2(CCCc3sccc32)C1=O (centres unmarked) | 17
Cc1ccc(S(=O)(=O)N2CCN(C3CCN(Cc4ccccc4)CC3)CC2)cc1.O=C(O)C(=O)O | -75.3
CC1CCC(C(C)C)C(OC(=O)Cn2c(-c3ccc(F)cc3)[n+](C)c3ccccc32)C1.[Cl-] (centres unmarked) | -53.9
COc1ccc(NC(=O)CN2CCN(c3ccccc3Cl)CC2)cc1 | 1.08
Cc1ccsc1C(=O)C1CCCN(Cc2cccn2-c2ccccn2)C1 (centres unmarked) | -81.7
COC(=O)CC1NCCc2cc(OC)c(OC)cc21 (centres unmarked) | 5.12
CCN(C(=O)COC(=O)CNC(=O)c1ccc(F)cc1)C1CCS(=O)(=O)C1 (centres unmarked) | 9.62
CC(=O)NC(=S)NNC(=O)C(c1ccccc1)c1ccccc1 | 15
Cc1ccc(CN2C3=NCCN3c3ccccc32)cc1.Cl | -23.5
CC1CCC(NC(=O)CN2CCCN(Cc3ccc(F)cc3Cl)C2=O)CC1 (centres unmarked) | 8.34
CN1CCN(c2ccc(NC(=O)c3ccc([N+](=O)[O-])o3)cc2Cl)CC1 | -13.7
O=C(NCCN1CCN(c2ccc([N+](=O)[O-])cc2)CC1)NCc1ccccc1 | -20.2
CCOc1ccc(NC(=S)N(CCc2c(C)[nH]c3ccccc23)Cc2cccnc2)cc1 | -4.48
COc1ccc(NC(=O)CSc2n[nH]c(-c3ccccn3)n2)cc1 | 13
O=C(NCCCN1CCOCC1)/C(=C/c1ccc(F)cc1)NC(=O)c1ccccc1 | -46.5
Cc1[nH]nc2ncc(C(=O)c3cc(Cl)cc(Cl)c3O)cc12 | 10.1
CCOC(=O)C1(Cc2cccc(OC)c2)CCN(Cc2cnc(N)nc2)CC1 | 5.79

SMILES | hERG current change (%, negative = inhibition) at 1uM [%]
O=C(NCc1ccccc1)c1onc(CSc2ccc(F)cc2)c1C(=O)NCc1ccccc1 | 5.63
CC(=O)c1cccc(NC(=O)C2CCCN(S(=O)(=O)c3ccccc3)C2)c1 (centres unmarked) | 7.51
COc1ccccc1Nc1nc(N)nc(CN2CCCCC2)n1 | -4.26
Cc1nc(C(=O)Nc2cc(Cl)ccc2Cl)nn1-c1cc(OC(C)C)c(Cl)cc1Cl | -0.146
COC(=O)C1CC(Cl)CN1c1ncc(C(F)(F)F)cc1Cl (centres unmarked) | 15.5
Cc1cccc(Nc2nc(N)nc(CN3CCN(C)CC3)n2)c1 | -5.33
Fc1cccc(Cc2noc(CN3CCN(C4CCc5ccccc5C4)CC3)n2)c1 (centres unmarked) | -67.5
Cc1ccc(CCNC(=O)c2ccc3nc4ccccc4c(=O)n3c2)cc1 | 14.3
COc1ccc(C(=O)NC2CC2)cc1OC1CCN(Cc2ccc(SC)cc2)CC1 | -96.9
COC(=O)c1cn(NC(=O)C2CCCO2)c(=O)c2ccccc12 (centres unmarked) | 14.6
N=c1c(S(=O)(=O)c2ccc(Cl)cc2)cc2c(=O)n3ccccc3nc2n1Cc1ccco1 | 14
COc1ccc(-c2cc(C)no2)cc1S(=O)(=O)N(C)c1ccc(C)c(C)c1 | 9.2
Cc1cc(C(=O)N/N=C/c2cccc(Cl)c2Cl)no1 | 3.36
CCCSc1nc2c(c(=O)[nH]c(=O)n2C)n1Cc1ccccc1 | 2.13
OCC1(Cc2ccccc2)CCCN(Cc2cn[nH]c2-c2ccccc2)C1 (centres unmarked) | 6.96
CC(C)(C)c1nc2ccccc2[nH]1 | 10.8
CCOc1cc(N2CCOCC2)c(OCC)cc1NC(=O)c1ccc(C)s1 | -1.15
Nc1ccc(Sc2ccccc2Cl)nc1 | 0.8
Clc1ccccc1Cc1noc(CN2CCCCC2CCc2ccccn2)n1 (centres unmarked) | -3.35
CCOCCCNC(=O)CN(Cc1ccc(Cl)cc1)S(C)(=O)=O | 8.42
CCOC(=O)N1CCC(NC(=O)c2cnn3cccnc23)CC1 | -4.76
CC(=O)N1N=C(c2ccc(Br)cc2)CC1c1cn(C)c2ccccc12 (centres unmarked) | 9.41

SMILES | hERG current change (%, negative = inhibition) at 1uM [%]
O=C(C[n+]1ccc(C(=O)N/N=C/c2ccc(Cl)cc2Cl)cc1)c1ccccc1.[Br-] | -63.3
O=C(NCc1ccncc1)/C(=C\c1ccc(F)cc1)NC(=O)c1ccccc1 | -52.3
COc1ccc(CCN(C(=O)/C=C/C(=O)O)C2CC(=O)N(c3ccccc3)C2=O)cc1 (centres unmarked) | 8.45
C/C(=N/NC(=O)c1ccc(C)nc1)c1ccc2c(c1)CCCC2 | -4.02
CS(=O)(=O)NNC(=O)CN1C(=O)C2C3C=CC(C3)C2C1=O (centres unmarked) | 22.9
CS(=O)(=O)N1CCc2cc(C(=O)Nc3ccc(COCC(F)(F)F)cc3)ccc21 | 10.4
COc1ccc(CCn2c(=N)c(C(=O)NC3CCCC3)cc3c(=O)n4ccccc4nc32)cc1 | -89.2
Cc1ccc(/C=C/C(=O)NCCCN2CCN(CCCNC(=O)/C=C/c3ccc(C)cc3)CC2)cc1 | 7.32
N#Cc1nc(COc2ccccc2)oc1N1CCN(Cc2ccccc2)CC1 | -3.01
CCOC(=O)C1CCN(c2ccc(Cl)nn2)CC1 | 0.0696
CCOC(=O)C(Cc1c(F)cccc1F)(NC(C)=O)C(=O)OCC | 8.71
O=C(O)c1ccc2c(c1)C(=O)N(c1cc([N+](=O)[O-])ccn1)C2=O | 10.8
Cc1ccc(CNC(=O)COc2ccc3c(c2)CCC3)cc1 | -2.48
Cc1cc(=O)n(C)c(=O)n1CCCCCCOc1ccc([N+](=O)[O-])cc1 | -11.1
O=C1N[C@@H](Cc2cn(S(=O)(=O)c3c(F)c(F)c(F)c(F)c3F)c3ccccc23)C(=O)N[C@H]1Cc1ccccc1 | 10.7
NS(=O)(=O)c1ccc(O)c(N2C(=O)c3cccc4c(C(=O)O)ccc(c34)C2=O)c1 | 10.3
Cc1ccc(OCC(=O)NC(=S)Nc2ccc(Br)c(C)n2)cc1 | 5.89
O=C(CSc1ccc2nnc(-c3ccccn3)n2n1)N1CCN(c2ccccc2)CC1 | -89.9
Cc1cc(C)c(S(=O)(=O)N2CCCCC2CCNC(=O)C(=O)NCCN2CCOCC2)c(C)c1 (centres unmarked) | 6.75
Cn1c(CCN2CCCC2)nc2cc(NS(=O)(=O)c3ccccc3)ccc21 | 6.41
Cc1ccnc(NC(=O)Cn2cc([N+](=O)[O-])cn2)c1 | 10.4
Cc1cc(C)cc(C(=O)NCC(=O)OCC(=O)N2c3ccccc3NC(=O)C2(C)C)c1 | 4.41

SMILES | hERG current change (%, negative = inhibition) at 1uM [%]
Cn1ncc(Br)c1C(=O)Nc1ccc(Br)cn1 | 16.3
COCCNC(=S)NC12CC3CC(CC(C3)C1)C2 | 11.3
Cc1nnsc1C(=O)N1CCCC(C(=O)c2ccc(C(F)(F)F)cc2)C1 (centres unmarked) | 3.88
CCOc1ccc(C(=O)N2CCN(CCc3ccccc3)CC2)cc1OCC | -77.5
O=C(Cc1csc(-c2ccccc2)n1)NCc1ccc(F)cc1 | 4.14
Cc1cc2nn(-c3ccc(Cl)cc3)nc2cc1N | 14
COc1ccccc1CC(=O)N1CCN(c2ccc([N+](=O)[O-])cc2)CC1 | -8.15
CC(/C=N/NC(=O)c1cc(-c2ccncc2)nc2ccccc12)=C\c1ccco1 | 0.477
CCOC(=O)c1cnc2ccccc2c1NCc1ccco1 | -14.7
O=C(NNc1ccccc1F)c1ccccc1 | 2.87
Cc1ccc(S(=O)(=O)N(C)C)cc1NC(=O)COC(=O)C1CCN(S(=O)(=O)c2cccs2)CC1 | -58.4
CCOC(=O)C1CCCN(c2c(N3CCN(c4cccc(Cl)c4)CC3)c(=O)c2=O)C1 (centres unmarked) | -54.1
COc1cc(/C=N/NC(=O)C2CCN(CC(O)COCc3ccccc3)CC2)cc(OC)c1OC (centres unmarked) | -34.2
Cc1cc2c(cc1C)C(c1ccccc1Br)CC(=O)N2 (centres unmarked) | 13.7
O=C(NC1CC2CCCC(C1)N2Cc1cccs1)N1CCOCC1 (centres unmarked) | 3.19
CC(=O)Nc1ccc(S(=O)(=O)N2CCN(c3cc(C)nc4ncnn34)CC2)cc1 | -9.05
O=C(NC1CCN(Cc2ccc(Cl)cc2Cl)CC1)c1ccccc1 | -6.37
Brc1csc(C=Nc2ccc3c(c2)OCCOCCOCCOCCO3)c1 | -78.1
Cc1ccc(-c2ccc(C(=O)NCCCNC(=O)c3cnccn3)o2)cc1Cl | 18.8
Cn1c(=O)c2c(nc(SCCN3CCCCC3)n2Cc2ccccc2)n(C)c1=O | -66
